For 28 compounds, outcome and Potency results are on record in PubChem BioAssay (NCATS).

Values joined by “and” are separate entries in the source; they are usually repeats but may differ in a detail not shown here. Identical values can stand only once. Records with an inconclusive call do not appear. Where a call stands in place of a potency, no number is given. Active and inactive are the calls of the source. Unless noted, calls come from the whole dose curve; as a rule, active = well fitted curve in the direction sought with a large enough effect; inconclusive = small, poorly fitted or top-dose-only effect, or another doubt; inactive = no such curve, though single readings can be large; an effect the other way counts as inactive or inconclusive.

Experiment [1] can be described thus: qHTS for Inhibitors of Ubiquitin-specific Protease USP2a Using CHOP2 as the Reporter: K633 Counterscreen (AID 652168). Note: series mostly up to about 57 µM. The essentials: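 Cell-free interference counterscreen without USP2a: compounds pinned into enzyme-free buffer (20 mM Tris pH 8, 2 mM beta-mercaptoethanol, 0.05% Chaps), then DiUb K48-4IQF substrate added (100 nM stock); fluorescence read kinetically, Ex 525/Em 598.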
(Quantitative high-throughput screening tests each substance at several concentrations.)

The nature of experiment [2]: qHTS for Inhibitors of Ubiquitin-specific Protease USP2a Using CHOP2 as the Reporter: Cytotox Assay (AID 652170). Note: nearly all actives have a fitted effect of over 70% in size. Note: potency is the fitted concentration of half-maximal effect. The procedure, abridged:
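HCT116 human colon cancer cells, 600 per well in DMEM with 10% FBS, exposed to compounds for 72 hr at 37 deg C. ATP measured by CellTiter-Glo luminescence, normalized to DMSO cells and no-cell background.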

The target in experiment [3] is Calcium and integrin-binding protein 1 (Homo sapiens) (UniProt Q99828). Nature of the experiment: Primary qHTS for Identification of Calcium Integrin Binding Protein 1 (CIB1) Competitor (AID 1508620).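 Note: GST tagged CIB1 binding a fluorescein labelled alphaIIb integrin peptide tracer; top concentration of the series differs between compounds.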 The essentials:
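CIB1-GST (1 uM final) and compound incubated 15 min at room temperature before adding FITC-alphaIIb peptide tracer (100 nM final). Competition for binding read by fluorescence polarization (ex 480, em 540) after another 15 min at room temperature.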

Experiment [4] has as its target Ubiquitin carboxyl-terminal hydrolase 2 (Homo sapiens) (UniProt O75604). As to the kind of experiment: qHTS for Inhibitors of Ubiquitin-specific Protease USP2a Using CHOP2 as the Reporter: K484 Substrate (AID 652173).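 Note: cleavage of internally quenched K48 di-ubiquitin substrate measured as rising fluorescence over time; nearly all actives have a fitted effect of over 70% in size.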 Note: potency is the fitted concentration of half-maximal effect. The essentials: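 USP2 (dispensed at 5 nM) was pinned with compounds, then DiUb K48 internally quenched fluorescent substrate (dispensed at 100 nM) was added. The buffer was 20 mM Tris pH 8, 2 mM beta-mercaptoethanol and 0.05% CHAPS. Cleavage was read kinetically as rising fluorescence, Ex 525/Em 598.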

Experiment [5] addresses Mitogen-activated protein kinase 10 (Mus musculus) (UniProt Q61831). As to the kind of experiment: JNK3 AlphaScreen Assay (AID 530; active = well fitted curve in either direction with a large enough effect, not every such curve was filed as active;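 note: kinase came from lysate of stimulated human HepG2 cells; signal reports phosphorylation of biotinylated GST-cJun 1-79 at Ser73 with 10 µM ATP; series mostly up to about 57 µM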). The essentials:
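Room-temperature AlphaScreen kinase assay; pre-activated HepG2 lysate as JNK3 source, biotin-GST-cJun(1-79) substrate, 10 uM ATP, compound 15 min preincubation.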
A general note: Alpha assays give light when donor and acceptor beads are brought close together.

Experiment [6] addresses Cytochrome P450 3A4 (Homo sapiens) (UniProt P08684). Nature of the experiment: qHTS Assay for Activators of Cytochrome P450 3A4 (AID 885). Note: nearly all actives have a fitted effect of over 65% in size. The procedure, abridged: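 Signal was normalized against complete inhibition by 57 uM ketoconazole. The reaction used 20nM CYP3A4 with 25uM Luciferin-PPXE, 10-min compound preincubation and a 60-min NADPH-supported step at RT.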
The nature of experiment [7]: qHTS for Inhibitors of the vitamin D receptor (VDR): Hit Validation using a Texas Red Assay (AID 602201). Note: potency is the fitted concentration of half-maximal effect. The procedure, abridged:
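After a 2-hour room-temperature incubation, polarization of Texas-Red emission was read (Ex 595 nm/Em 615 nm). Final mix contained 7 nM Texas Red, 1.5 uM VDR-LBD and LG19078.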

Chain of Ubiquitin carboxyl-terminal hydrolase 2 (Homo sapiens) (O75604 whole entry, looked up): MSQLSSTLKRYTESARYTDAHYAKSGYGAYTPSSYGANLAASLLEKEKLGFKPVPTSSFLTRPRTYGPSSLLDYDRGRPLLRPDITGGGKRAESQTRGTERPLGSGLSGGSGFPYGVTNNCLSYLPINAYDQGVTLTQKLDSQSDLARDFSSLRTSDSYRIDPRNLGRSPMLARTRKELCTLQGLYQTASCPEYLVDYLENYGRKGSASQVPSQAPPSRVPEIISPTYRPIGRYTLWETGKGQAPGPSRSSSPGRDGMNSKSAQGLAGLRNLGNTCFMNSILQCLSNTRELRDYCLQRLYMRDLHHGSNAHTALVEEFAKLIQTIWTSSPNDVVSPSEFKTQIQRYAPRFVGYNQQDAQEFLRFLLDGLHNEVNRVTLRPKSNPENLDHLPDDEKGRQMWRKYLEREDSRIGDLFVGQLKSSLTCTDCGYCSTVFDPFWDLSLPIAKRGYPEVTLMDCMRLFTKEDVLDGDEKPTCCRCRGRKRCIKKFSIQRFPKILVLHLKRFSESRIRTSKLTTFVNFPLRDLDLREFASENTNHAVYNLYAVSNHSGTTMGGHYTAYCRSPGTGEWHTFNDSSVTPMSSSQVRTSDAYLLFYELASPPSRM
Chain of Calcium and integrin-binding protein 1 (Homo sapiens) (Q99828 whole entry, looked up): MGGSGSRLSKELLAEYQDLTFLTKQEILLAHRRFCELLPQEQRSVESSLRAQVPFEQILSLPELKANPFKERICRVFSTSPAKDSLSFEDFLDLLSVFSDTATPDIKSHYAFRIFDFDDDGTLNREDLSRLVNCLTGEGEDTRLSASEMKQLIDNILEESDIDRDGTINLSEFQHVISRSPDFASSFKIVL
Chain of Cytochrome P450 3A4 (Homo sapiens) (P08684 whole entry, looked up): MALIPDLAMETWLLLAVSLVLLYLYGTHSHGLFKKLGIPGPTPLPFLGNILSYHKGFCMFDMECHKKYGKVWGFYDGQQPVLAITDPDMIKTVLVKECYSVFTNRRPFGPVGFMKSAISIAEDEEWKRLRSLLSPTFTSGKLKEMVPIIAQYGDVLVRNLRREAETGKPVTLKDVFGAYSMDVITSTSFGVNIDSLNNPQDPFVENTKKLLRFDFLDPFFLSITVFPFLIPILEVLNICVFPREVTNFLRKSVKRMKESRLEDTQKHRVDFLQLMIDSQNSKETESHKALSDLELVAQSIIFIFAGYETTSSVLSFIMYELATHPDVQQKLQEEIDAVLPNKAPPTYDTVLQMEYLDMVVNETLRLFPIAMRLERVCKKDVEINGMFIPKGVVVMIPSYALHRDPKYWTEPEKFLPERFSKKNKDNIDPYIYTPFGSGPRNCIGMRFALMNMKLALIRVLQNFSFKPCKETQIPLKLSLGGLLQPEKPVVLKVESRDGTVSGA

On to `COc1ccc(C(=O)Nc2nc(-c3ccccc3)cs2)c(OC)c1`, for which, in experiment [1], the outcome was inactive. Also, the Potency entry in experiment [2] and in experiment [3] was “inactive” each time.

On to `CC(C)(C)OC(=O)N1CCC(C(=O)Nc2ccc([S+](=O)([O-])Nc3nccs3)cc2)CC1`, for which the call in experiment [1] was inactive. Moreover, the Potency result in experiment [2], in experiment [4] and in experiment [3] was “inactive” in each case.

For `Cc1ccc(S(=O)(=O)NCCC(=O)Nc2nc(-c3ccccc3)cs2)cc1`, in experiment [1], the call was inactive. Moreover, the Potency entry in experiment [2] and in experiment [3] was “inactive” each time. The Potency in experiment [4] is 19.3 µM (active).

As to `Cc1nc(N2CCOCC2)c2nc(-c3ccccc3)n(C(C)CN(C)C)c2n1` (stereo not given), the compound was called inactive in experiment [5]. In addition, the Potency entry in experiment [6] and in experiment [3] was “inactive” in each case.

Consider `CC1(C)CC(C(=O)Nc2ccc([S+](=O)([O-])Nc3nccs3)cc2)C1`, for which, in experiment [1], the outcome was inactive. For the same compound, the Potency result in experiment [2], in experiment [4] and in experiment [3] was “inactive” in each case.

Turning to `O=S(=O)(Nc1ccc(S(=O)(=O)Nc2nccs2)cc1)c1ccc2ccccc2c1`, the outcome in experiment [1] was inactive. Besides, the Potency entry in experiment [2] and in experiment [3] was “inactive” in each case.

For the compound `Cc1ccc(S(=O)(=O)Nc2cc(F)c(F)cc2C(=O)Nc2nc(-c3ccccc3)cs2)cc1`, the outcome in experiment [1] was inactive. The Potency in experiment [2] was 2.96 µM (active); in experiment [4] it was 0.863 µM (active). Further, in experiment [3], the Potency result is “inactive”.

Regarding `O=C(Nc1ccc(S(=O)(=O)Nc2nccs2)cc1)C1CC(OCc2ccccc2)C1` (stereo not given), the result in experiment [1] was inactive. For the same compound, the Potency entry in experiment [2] and in experiment [3] was “inactive” each time.

Take `O=C(Cc1ccccc1)Nc1sc2c(c1C(=O)Nc1ccc(Cl)cc1)CCCC2`: the Potency in experiment [7] was 4.47 µM (active). In addition, the Potency entry in experiment [3] is “inactive”.

As for `CCCCNc1nc(C)nc2c1nc(-c1ccccc1)n2CCCN(C)C`, in experiment [5], the compound was called inactive. Moreover, the Potency result in experiment [6] and in experiment [3] was “inactive” each time.

On to `CCCCCC1CCC(C(=O)Nc2ccc(S(=O)(=O)Nc3nccs3)cc2)CC1` (stereo not given), for which the compound was classed as inactive in experiment [1]. Also, the Potency result in experiment [2] and in experiment [3] was “inactive” each time. The Potency in experiment [4] is 4.32 µM (active) and 3.85 µM (active).

Consider `O=C(CSc1nc2ccc(S(=O)(=O)N3CCOCC3)cc2[nH]1)N1CCOCC1`, for which the Potency result in experiment [7] and in experiment [3] was “inactive” in each case.

Take `Cc1ccc(-c2cc(C(=O)Nc3cccc(Cl)c3)c3ccccc3n2)cc1C`: the result in experiment [1] was inactive. In addition, the Potency result in experiment [2] and in experiment [3] was “inactive” each time.

`O=C(Nc1ccc(S(=O)(=O)Nc2nccs2)cc1)c1ccnc(-c2ccccc2)c1`: the compound was called inactive in experiment [1]. Moreover, the Potency result in experiment [2] and in experiment [3] was “inactive” in each case. For the same compound, in experiment [4], the Potency is 13.7 µM (active).

On to `Cc1noc(C)c1S(=O)(=O)Nc1cnccc1C(=O)Nc1nc(-c2ccccc2)cs1`, for which the call in experiment [1] was inactive. Also, the Potency result in experiment [2] and in experiment [3] was “inactive” throughout. Also, the Potency in experiment [4] was 6.85 µM (active).

Take `O=C(Nc1nc(-c2ccccc2)cs1)c1ccncc1NS(=O)(=O)c1ccc(N2CCCC2=O)cc1`: the compound was classed as inactive in experiment [1]. The Potency entry in experiment [2] and in experiment [3] was “inactive” each time. Further, in experiment [4], the Potency is 15.3 µM (active).

On to `Cc1ccc(NC(=O)c2ccncc2NS(=O)(=O)c2ccc(C)cc2)cc1`, for which, in experiment [1], the compound was called inactive. The Potency result in experiment [2] and in experiment [3] was “inactive” each time.

With `Cc1ccc(S(=O)(=O)Nc2cnccc2C(=O)Nc2nc(-c3ccncc3)cs2)cc1`, the outcome in experiment [1] was inactive. In addition, the Potency result in experiment [2] and in experiment [3] was “inactive” in each case. For the same compound, in experiment [4], the Potency was 15.3 µM (active).

As to `O=C(Nc1ccc(S(=O)(=O)Nc2nccs2)cc1)c1cccc2ccccc12`, the result in experiment [1] was inactive. In addition, the Potency result in experiment [2] and in experiment [3] was “inactive” each time. Further, in experiment [4], the Potency is 24.3 µM (active).

As to `CCNC(=O)C1CCC(C(=O)Nc2ccc([S+](=O)([O-])Nc3nccs3)cc2)CC1` (stereo not given), the compound was called inactive in experiment [1]. In addition, the Potency result in experiment [2], in experiment [4] and in experiment [3] was “inactive” each time.

Consider `Cc1ccc(S(=O)(=O)Nc2cnccc2C(=O)Nc2ccc(-c3nc4ccccc4[nH]3)cc2)cc1`, for which the compound was classed as inactive in experiment [1]. In addition, the Potency entry in experiment [2] and in experiment [3] was “inactive” in each case. In addition, the Potency in experiment [4] is 2.17 µM (active).

For `CC(=O)Nc1ccc(S(=O)(=O)Nc2nccs2)cc1`, in experiment [1], the compound was called inactive. Moreover, the Potency result in experiment [2], in experiment [4] and in experiment [3] was “inactive” in each case.

Take `COc1cccc(NC(=O)c2cc(-c3ccc(C)c(C)c3)nc3ccccc23)c1`: in experiment [1], the compound was called inactive. Moreover, the Potency entry in experiment [2] and in experiment [3] was “inactive” in each case. For the same compound, in experiment [4], the Potency was 9.68 µM (active).

`Cc1ccc(S(=O)(=O)NCC(=O)Nc2nc(-c3ccccc3)cs2)cc1`: in experiment [1], the outcome was inactive. For the same compound, the Potency entry in experiment [2] and in experiment [3] was “inactive” each time. Moreover, the Potency in experiment [4] was 19.3 µM (active).

For `COC(=O)c1ccc(NC(=O)c2cc(-c3ccc(C)c(C)c3)nc3ccccc23)cc1`, the compound was classed as inactive in experiment [1]. Besides, the Potency entry in experiment [2] and in experiment [3] was “inactive” throughout. Moreover, in experiment [4], the Potency is 19.3 µM (active).

For `Cc1ccc(S(=O)(=O)Nc2ccc(Cl)cc2C(=O)Nc2nc(-c3ccccc3)cs2)cc1`, the compound was called inactive in experiment [1]. Also, the Potency in experiment [2] was 4.18 µM (active) and 5.9 µM (active); in experiment [4] it was 1.09 µM (active) and 1.72 µM (active). Also, the Potency entry in experiment [3] is “inactive”.

With `CCCCc1ccc(C(=O)Nc2ccc(S(=O)(=O)Nc3nccs3)cc2)cc1`, in experiment [1], the result was inactive. Besides, the Potency in experiment [4] is 10.9 µM (active). The Potency entry in experiment [3] was “inactive”.

On to `Cc1ccc(-c2cc(C(=O)NCC[S+](=O)([O-])O)c3ccccc3n2)cc1C`, for which the call in experiment [1] was inactive. Further, the Potency result in experiment [2], in experiment [4] and in experiment [3] was “inactive” throughout.
